Test results reported in paper PMC7819943, “Rice protein-binding microarrays: a tool to detect cis-acting elements near promoter regions in rice”.
Whole data set: some 39,000 sequences, median “fluorescence intensity (a.u.)” near 4,300, cut for the highest 2% near 39,000. The sample as a whole holds a higher share of the highest values than the screen did.

Target: T1, OsSMF1 (Oryza sativa, UniProt Q6ZLB0 1-436)
T1 sequence: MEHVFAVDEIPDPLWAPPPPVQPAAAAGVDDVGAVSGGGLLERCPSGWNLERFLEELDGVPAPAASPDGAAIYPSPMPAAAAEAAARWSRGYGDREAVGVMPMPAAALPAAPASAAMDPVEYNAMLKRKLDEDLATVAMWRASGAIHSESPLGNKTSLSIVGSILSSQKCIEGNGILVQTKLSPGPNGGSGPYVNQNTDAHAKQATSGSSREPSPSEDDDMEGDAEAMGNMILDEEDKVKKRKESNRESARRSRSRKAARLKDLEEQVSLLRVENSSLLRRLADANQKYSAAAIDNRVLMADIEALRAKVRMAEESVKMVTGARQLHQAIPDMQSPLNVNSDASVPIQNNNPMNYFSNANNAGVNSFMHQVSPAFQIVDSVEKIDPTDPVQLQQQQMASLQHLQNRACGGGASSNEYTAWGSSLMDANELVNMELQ
Test: protein-binding microarray (RPBM); PBS, 2% BSA, 51.3 ng/ul salmon testes DNA, 50 uM zinc acetate, 200 nM TF, 25 C, 1 h; high values mean tight binding
Conditions: protein: recombinant; tags: N-terminal polyhistidine and DsRed monomer fusion (pET32a); chain copies: 2; label: CyDye5-dUTP incorporated in the synthesized complementary strand; 3' TTTTT single-stranded linker to array surface; dsDNA, one strand shown
Summary of the method: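 An Axon 4000B scanner gave the binding signal as per-feature fluorescence intensity in arbitrary units. This followed washing of a custom Agilent array that had been incubated for 1 h at 25 °C with 200 nM protein in PBS, 2% BSA, salmon testes DNA and 50 µM zinc acetate. The proteins were transcription factors fused at the N-terminus to polyhistidine and DsRed, expressed in E. coli BL21-CodonPlus and purified on Ni–NTA.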

Sequence | binding signal
TCCCTTGGCAGTATAGGTGGGTGGTTTTGCTTACGTGGCACGGAGTCACCTAGTGCAG | 40000 fluorescence intensity (a.u.)
ATGTGTAATGACATGACTAGGCATTCCCTTCAGTTAGTCTCGGAGTCACCTAGTGCAG | 9940 fluorescence intensity (a.u.)
TCAAATCAAATTGCCACGTAAGCGCCACGTCACTGCCACACGGAGTCACCTAGTGCAG | 35200 fluorescence intensity (a.u.)
GGGCTGGGGAAAATGATCGACTACTTTTAACCATTTCAGTCGGAGTCACCTAGTGCAG | 3420 fluorescence intensity (a.u.)
TCACGAACTGTGTACCGGATGCCACGTCACACAGTTGTCTCGGAGTCACCTAGTGCAG | 41200 fluorescence intensity (a.u.)
AGGAGGGTGGAGCTGTGCCAAACAGACCCTAAGTGTTTTCCGGAGTCACCTAGTGCAG | 62100 fluorescence intensity (a.u.)
CTTCTTTCCCGCACGCGCGGCTCGCGCATGCATGCACGATCGGAGTCACCTAGTGCAG | 15000 fluorescence intensity (a.u.)
GAGAGGGGAAGGGCGCTAGTAAGAAGCGCTAAGGGATGAGCGGAGTCACCTAGTGCAG | 3180 fluorescence intensity (a.u.)
ACACACACACACACCCACCACACCACCCCGGCCGCTTCCGCGGAGTCACCTAGTGCAG | 3210 fluorescence intensity (a.u.)
CAAAAGTTTTGACGTGTCACATCGGATATACGGACACACACGGAGTCACCTAGTGCAG | 10800 fluorescence intensity (a.u.)
TTTGAATCAAAGGAATGGATCTTATGGAATCCTATAAAATCGGAGTCACCTAGTGCAG | 40400 fluorescence intensity (a.u.)
ATAATGAAAATGAGAATTCATGCCAGCTCTGCAAAGTGGACGGAGTCACCTAGTGCAG | 4780 fluorescence intensity (a.u.)
AAGCTAACTTGTGTTGCCTACACAAGTACTAAAATGGCATCGGAGTCACCTAGTGCAG | 63600 fluorescence intensity (a.u.)
GAATGAAAACTCAGGGGTAAGTAGGAGATGACGCAAAGTTCGGAGTCACCTAGTGCAG | 3580 fluorescence intensity (a.u.)
TCATAATATTATAAATTTGGACAAAGATATATCATATCACCGGAGTCACCTAGTGCAG | 3150 fluorescence intensity (a.u.)
ATTTTCGTGTGCAGTATATGTGTTCCCAACCCTGAGAGCCCGGAGTCACCTAGTGCAG | 3620 fluorescence intensity (a.u.)
CTGAACCATCCGACTCACCACCGGTATTTCTCGGCCATCTCGGAGTCACCTAGTGCAG | 3950 fluorescence intensity (a.u.)
GCATGGTGGCGGCGGGAAGGAGGAGTGGGGCGGCGGGTGCCGGAGTCACCTAGTGCAG | 3770 fluorescence intensity (a.u.)
ATTGAAAAGTTTGGTTCAAATTAAAATTTTAGTAACAAAACGGAGTCACCTAGTGCAG | 24300 fluorescence intensity (a.u.)
GTATCCATATATCCGATATGACACGCCAAAACTTTACACCCGGAGTCACCTAGTGCAG | 4870 fluorescence intensity (a.u.)
ACCTGTTGTACTTAGTTACGGCGACACGTTTGCATCAGGCCGGAGTCACCTAGTGCAG | 6860 fluorescence intensity (a.u.)
TAATTGTGATCAAAATTGTAACAAATGCACGGTCATTAAGCGGAGTCACCTAGTGCAG | 3320 fluorescence intensity (a.u.)
CCTACACATATATATATATATATGCATGGCAACTTGGCAACGGAGTCACCTAGTGCAG | 3340 fluorescence intensity (a.u.)

Sequence | binding signal
CCAAAATCAGATATCTTAGGATTCATATCGATGTCCAACACGGAGTCACCTAGTGCAG | 19200 fluorescence intensity (a.u.)
ATTTAATAACTTCTATGGACAATATGTGCCCTGAAACTACCGGAGTCACCTAGTGCAG | 48800 fluorescence intensity (a.u.)
TCTGTTTAGTTACATCACTGATGGTCTTGATTTCGCAGTGCGGAGTCACCTAGTGCAG | 4040 fluorescence intensity (a.u.)
GTGTGTGTGTGTGCTGCGTGTGCGTGTGCGCGCGCGTGCCCGGAGTCACCTAGTGCAG | 5210 fluorescence intensity (a.u.)
CAACCATGGCGTCATCCTCTTCCTCCTCCTCCTCCTCCTCCGGAGTCACCTAGTGCAG | 5800 fluorescence intensity (a.u.)
TGGCCGGAATCACACGCACAAGGTGCTGCGTCACCTATAACGGAGTCACCTAGTGCAG | 9040 fluorescence intensity (a.u.)
CGTCCGGCGTCGGCGTGGACGGGTCGGCGCGGCGCCCCACCGGAGTCACCTAGTGCAG | 3650 fluorescence intensity (a.u.)
CCGTCTTCTTCCTCCACGTTCCTATCCATGGCGCCAGTTCCGGAGTCACCTAGTGCAG | 41400 fluorescence intensity (a.u.)
GATCTCCTTTACACGTGATGTTGACGTGGCGTTTAGGTGGCGGAGTCACCTAGTGCAG | 26500 fluorescence intensity (a.u.)
TGCTGCCTTTATCATCACCAAGAGCCACTACCTTGCCTTACGGAGTCACCTAGTGCAG | 4370 fluorescence intensity (a.u.)
ACACTTATCGACGTGCCAGCGCGACGCAATATGCTCCGATCGGAGTCACCTAGTGCAG | 5400 fluorescence intensity (a.u.)
TCTACTGTGTGTGTGTGTGTGTGTGTTCACTACTGGATAGCGGAGTCACCTAGTGCAG | 3160 fluorescence intensity (a.u.)
TGAGAGAGAATTGCATTTTATGACATGCCCATATGATGATCGGAGTCACCTAGTGCAG | 17600 fluorescence intensity (a.u.)
AAGCACTCCAAACTGCAACGATTATATCAATAAAATAAAACGGAGTCACCTAGTGCAG | 39000 fluorescence intensity (a.u.)
GTCCGTCGCGCGTCACCGCGTGCCTCGCCACGCCCACGCCCGGAGTCACCTAGTGCAG | 5090 fluorescence intensity (a.u.)
ATACTAATAGTATAGTAAGCAACTATTGTATGAATTGGCTCGGAGTCACCTAGTGCAG | 3740 fluorescence intensity (a.u.)
CACGGCATCGGCATCGGCAGCCACGCCTCGCGTGGCACGGCGGAGTCACCTAGTGCAG | 4720 fluorescence intensity (a.u.)
TTCGACACAGTCATACGTGAGTCGGATGGAGTTAGGTCTGCGGAGTCACCTAGTGCAG | 4150 fluorescence intensity (a.u.)
AGTACATAATTACGCACATGTGACACACACCACACATACTCGGAGTCACCTAGTGCAG | 3140 fluorescence intensity (a.u.)
AAATGTTATGAGTACGATGACACATTAAAACACAGTCATTCGGAGTCACCTAGTGCAG | 4650 fluorescence intensity (a.u.)
CGAATTTGCTACCCCATTTCACAAATCAAAAGTGCAAAGCCGGAGTCACCTAGTGCAG | 29200 fluorescence intensity (a.u.)
CTCCTCCGCCGCCGCCGCTCCCAGCCTGCACGCCGGCCGCCGGAGTCACCTAGTGCAG | 26200 fluorescence intensity (a.u.)
